The source made the active and inactive calls.
Legend:
Albumin (Bos taurus) = Albumin (Bos taurus) (UniProt P02769); experiment: bovine serum albumin binders on microarray, profiling panel, artefact control for SMM control protein annotation, biochemical, small-molecule microarray, Alexa647 label, 635/667 nm fluorescence (AID 1118); conditions: BSA-A647 binding, fluorescence 635 nm, higher = more signal;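 further: score merges 667 nm emission intensity and signal-to-noise per printed compound spot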
Sequence of Albumin (Bos taurus) (P02769 whole entry, looked up): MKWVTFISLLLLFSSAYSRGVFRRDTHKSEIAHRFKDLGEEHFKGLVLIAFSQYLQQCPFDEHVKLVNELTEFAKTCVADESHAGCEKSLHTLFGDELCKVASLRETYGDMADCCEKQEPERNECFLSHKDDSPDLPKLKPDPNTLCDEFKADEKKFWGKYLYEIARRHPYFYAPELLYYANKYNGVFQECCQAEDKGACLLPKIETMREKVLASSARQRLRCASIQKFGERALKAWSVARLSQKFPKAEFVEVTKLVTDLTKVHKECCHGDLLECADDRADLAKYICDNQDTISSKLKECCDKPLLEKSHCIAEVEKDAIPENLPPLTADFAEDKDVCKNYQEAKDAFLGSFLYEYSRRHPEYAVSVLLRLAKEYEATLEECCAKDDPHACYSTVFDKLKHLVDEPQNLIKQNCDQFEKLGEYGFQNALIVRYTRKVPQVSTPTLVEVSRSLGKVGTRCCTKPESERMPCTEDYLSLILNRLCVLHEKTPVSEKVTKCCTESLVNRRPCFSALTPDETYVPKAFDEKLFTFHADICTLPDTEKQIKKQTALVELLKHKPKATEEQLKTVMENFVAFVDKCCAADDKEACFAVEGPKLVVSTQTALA

[1] = small-molecule microarray binders of probe aXIP, primary screen, biochemical, NeuroSMM set, 635/667 nm fluorescence (AID 1119); conditions: higher = more signal, called active from +8 up or from −8 down;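 further: probe is the protein aXip251-270 applied at 1 µg/mL to compound-printed slides; binding of probe to printed compounds measured as 667 nm fluorescence plus signal to noise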
[2] = small-molecule binders of probe aNOTCH3, primary screen, biochemical, small-molecule microarray, 635/667 nm fluorescence (AID 1120); conditions: higher = more signal;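 further: probe is a biotin-tagged antibody raised against NOTCH3 rather than NOTCH3 protein; score merges spot fluorescence near 667 nm with spot signal to noise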
[3] = small-molecule binders of probe aNOTCH2, primary screen, biochemical, small-molecule microarray, 635/667 nm fluorescence (AID 1121); conditions: higher = more signal;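 further: score merges feature fluorescence read at 667 nm with its signal to noise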
[4] = biological target: Carbonic anhydrase 2 (Homo sapiens) (UniProt P00918); experiment: CAII small-molecule binders, profiling panel, biochemical, small-molecule microarray, Alexa647-labelled CAII (AID 1122); conditions: CAII-A647 binding fluorescence, higher = more signal
[5] = COS7 lysate on small-molecule microarray, probe aHis, 635 nm (AID 1123); conditions: COS7 cell lysate, fluorescence, higher = more signal;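 further: z-score combines 667nm fluorescence intensity with signal-to-noise per printed compound spot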
[6] = compound binding in COS7 lysate, probe aLAP1, primary screen, cell lysate, small-molecule microarray (AID 1124); conditions: probe aLAP1, fluorescence, higher = more signal;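 further: lysate comes from COS7 cells expressing LAP1 and is applied at 0.3 µg/mL; score merges spot fluorescence near 667 nm with signal-to-noise over triplicate slides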
Sam68 (KHDRBS1) = experiment: Sam68 small-molecule binders, primary screen, biochemical, small-molecule microarray, 635 nm fluorescence (AID 1125); conditions: small-molecule microarray binding, higher = more signal;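 further: score merges 667 nm channel intensity with signal to noise over triplicate slides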
[7] = test system: Chordin-like protein 2 (CHRDL2); experiment: CHRDL2 small-molecule binders, primary screen, biochemical, small-molecule microarray, 635 nm fluorescence (AID 1126); conditions: small-molecule microarray binding, fluorescence 635 nm; higher = more signal;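 further: printed compound slides probed with Chrdl2 protein at 4 µg/mL for 1 h at 4 C; score merges 667 nm emission intensity with signal to noise over three replicate slides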
[8] = biological target: Concanavalin-A (Canavalia ensiformis) (UniProt P02866); experiment: ConA small-molecule binders, primary screen, artefact control for SMM control protein annotation, biochemical, small-molecule microarray, Alexa647 label, 635 nm (AID 1127); conditions: ConA-A647 binding fluorescence, higher = more signal;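 further: z combines 667 nm emission intensity with signal-to-noise across three replicate slides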
Sequence of Concanavalin-A (Canavalia ensiformis) (P02866 whole entry, looked up): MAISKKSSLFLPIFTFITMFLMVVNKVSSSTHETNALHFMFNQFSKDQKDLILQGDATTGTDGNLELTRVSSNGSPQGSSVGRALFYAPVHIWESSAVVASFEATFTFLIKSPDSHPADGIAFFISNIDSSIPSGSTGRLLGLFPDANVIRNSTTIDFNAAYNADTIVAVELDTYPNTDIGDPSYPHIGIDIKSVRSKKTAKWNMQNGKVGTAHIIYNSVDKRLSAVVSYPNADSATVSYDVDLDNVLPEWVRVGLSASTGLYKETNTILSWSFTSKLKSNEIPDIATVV

Row | Compound | composite z-score (Albumin (Bos taurus)) | composite Z-score [1] | composite z-score [2] | composite z-score [3] | composite z-score [4] | composite z-score [5] | composite z-score [6] | composite z-score (Sam68 (KHDRBS1)) | composite z-score [7] | composite z-score [8]
1 | COc1ccc(C(O)C2C=CC3C(=O)N(C)C(=O)C3N2N(c2ccccc2)c2ccccc2)c2ccccc12 (stereo not given) | -0.111 | 1.39 (inactive) | 0.237 | -0.0017 | 0.677 | -0.198 | 0.976 | -0.481 | 0.776 | 0.369
2 | O=C1OCC=C[C@H]2OC34C=CCN(Cn5nnc6ccccc65)C(=O)[C@H]3N(CCCCCO)C(=O)[C@@H]4[C@@H]12 (stereo not given in full) | -0.552 | 0.177 (inactive) | -0.211 | -0.108 | 0.9 | 1.34 | 0.435 | -0.171 | -1.87 | -0.727
3 | O=C(CS)NCCCCCNC(=O)[C@H]1C[C@H]2C(=O)NCC(=O)N2[C@H]1c1cccc(OCCO)c1 | -0.221 | -0.269 (inactive) | -0.249 | -0.164 | 0.728 | 0.0504 | -0.442 | -0.956 | 0.577 | 0.687
4 | O=C1NC(=O)C2C1C=CC(C(O)c1ccc(I)cc1)N2Nc1ccccn1 (stereo not given) | 0.898 | 0.369 (inactive) | -0.0677 | -0.0026 | 0.819 | 2.35 | 1.48 | -0.302 | 0.37 | 0.445
5 | CC(C)[Si](C#CCCCC#N)(Oc1ccccc1Br)C(C)C | 0.435 | 0.147 (inactive) | -0.0377 | -0.092 | 0.508 | 0.51 | 0.0245 | 0.993 | 0.299 | 0.912
6 | C[N+](C)(C)CCCC[C@@H]1NC(=O)[C@@H]2C[C@H](C(=O)NCCCCCN)[C@H](c3ccc(O)cc3)N2C1=O | 0.877 | 1.01 (inactive) | 0.363 | 0.154 | 0.72 | 1.53 | 1.02 | 1.19 | 0.248 | 1.15
7 | CCN(CC)c1ccc(N2CC=CC34O[C@@H]5/C=C\CCC(C)OC(=O)C5[C@H]3C(=O)N(CCCCCO)[C@@H]4C2=O)cc1 (stereo not given in full) | -0.295 | -0.4 (inactive) | -0.222 | -0.19 | 0.905 | -1.05 | -0.472 | -2.57 | -1.16 | -2.12
8 | O=C1C2C=CC(C(O)c3c(F)cccc3Cl)N(Nc3ccccc3F)C2C(=O)N1c1ccccc1 (stereo not given) | 0.913 | -0.145 (inactive) | 0.185 | -0.0216 | 0.691 | 1.67 | 0.497 | 1.21 | -0.534 | 0.972
9 | NCCCCCCNC(=O)[C@H]1C[C@H]2C(=O)N[C@@H](Cc3ccccc3)C(=O)N2[C@H]1c1cccc(OCCO)c1 | 0.845 | -0.336 (inactive) | 0.0657 | -0.0712 | 0.788 | 0.446 | 0.464 | 0.58 | -0.431 | 1.03
10 | C=C(CCCC)/C(=C/C[C@@H](OC(C)=O)c1cccc(OCCO)c1)c1cnc2ccccc2c1 | 0.0156 | 0.785 (inactive) | 0.0141 | -0.124 | 0.687 | 0.366 | -0.0843 | 0.788 | 0.777 | 0.606
11 | CC(CO)N1C(=O)[C@@H]2C3C(=O)OCCC/C=C\[C@H]3OC23C=CCN(CCN2CCOCC2)C(=O)[C@@H]13 (stereo not given in full) | -0.424 | 0.286 (inactive) | -0.21 | -0.147 | 0.366 | -0.463 | -0.277 | 0.191 | -0.0493 | 0.272
12 | CCCCC(=C=CC[C@@H](O)c1cccc(OCCO)c1)C[C@@H](O)c1ccccn1 | 0.416 | 0.216 (inactive) | -0.0881 | -0.172 | 0.7 | 0.617 | 0.651 | 1.29 | 0.263 | 0.664
13 | O=C1NC(=O)C2C1C=CC(C(O)c1ccc(-c3ccccc3)s1)N2Nc1ccc(Cl)cc1Cl (stereo not given) | 0.924 | 1.1 (inactive) | 0.0979 | -0.0611 | 0.759 | 2.82 | 1.2 | 1.33 | -0.717 | 1.06
14 | COC(=O)[C@@]1(Cc2ccc(F)cc2)[C@H]2c3cc(C(=O)N(C)C)n(Cc4cc(C)n(C)n4)c3C[C@H]2CN1C(=O)c1ccccc1 | 1.03 | 0.467 (inactive) | 0.19 | 0.0552 | 0.806 | 3.08 | 0.738 | 1.31 | -0.141 | 1.01
15 | COCCCNC(=O)[C@]1(Cc2ccccc2)N=C(c2ccc(OCCCO)cc2)O[C@@H]1c1ccccc1CN=[N+]=[N-] | 0.999 | -0.127 (inactive) | 0.16 | 0.266 | 0.694 | 3.21 | 0.465 | 1.28 | -0.431 | 1.16
16 | CCOC(=O)C[C@H]1[C@H](OC(=O)c2ccc(-c3ccccc3)cc2)[C@@H](NC(=O)c2ccccc2)c2cc(OCCCO)ccc2N1C(=O)Cc1ccc(OC)cc1 | 0.372 | -0.316 (inactive) | -0.0077 | -0.0664 | -0.0275 | 0.368 | 0.311 | -0.254 | -0.399 | -0.769
17 | O=C(NC1CC1)[C@@H]1c2ccccc2C(=O)N(C2Cc3ccccc3C2)[C@H]1c1ccc(CO)cc1 | 0.378 | -0.358 (inactive) | -0.0166 | 0.0386 | 0.608 | 1.41 | 0.237 | 1.24 | 0.847 | 0.918

From PubChem BioAssay
